Measured values as given in PubChem BioAssay (NCI).
This is part of a sample that, as a whole, favours compounds with a hit. Of some 83,000 tested, about 20% had one in any assay.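 Percent growth is the endpoint: 0 to 100 indicates growth inhibition (40 means 60% inhibition), 0 means no net growth, and negative values indicate cell death.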 Activity calls are given as the source filed them. The calls were made as follows: active = growth percent below 10; inactive = the rest.

Tested on: MDA-MB-468 breast
Assay: NCI-60 one-dose screen, 48 h (100 = growth as untreated, 0 = no growth, -100 = all killed)
Conditions: 10 µM unless noted

Row | Structure (SMILES) | growth
1 | Nc1nc2c(ncn2C2OC3COP(=O)(O)OC4C(COP(=O)(O)OC2C3O)OC(n2cnc3c(N)ncnc32)C4O)c(=O)[nH]1 (centres undefined) | 116% (inactive)
2 | C[C@H]1[C@H](C)CC[C@]2(C(=O)NCC#CCN3CCN(C)CC3)CC[C@]3(C)C(=CC[C@@H]4[C@@]5(C)Cc6c([nH]c7ccccc67)C(C)(C)[C@@H]5CC[C@]43C)[C@H]12 | 90.1% (inactive)
3 | Cc1[nH]c(/C=C2\C(=O)Nc3ccc(F)cc32)c(C)c1C(=O)NC[C@H](O)CN1CCOCC1 | 114% (inactive)
4 | C=C1C(=O)O[C@H]2[C@H]1CC/C(Cn1cc(-c3ccccc3C(F)(F)F)nn1)=C\CC[C@@]1(C)O[C@@H]21 | -56.1% (active)
5 | C=CCN(C)S(=O)(=O)/N=C1\NC(=O)NC1=C(Cl)Cl | 28.7% (inactive)
6 | CC(C)Sc1nc(NNC(N)=S)c(C#N)c(-c2ccc(F)cc2)n1 | 98.4% (inactive)
7 | C=C1SC(=Nc2c(C)cccc2C)N(c2nc(Cl)nc(Cl)n2)C12CCCCC2 | 101% (inactive)
8 | Cc1cc(NN=C(c2ccc(O)cc2)c2ccc(O)cc2)c([N+](=O)[O-])cc1[N+](=O)[O-] | 92.8% (inactive)
9 | Nc1cc(C(=O)O)cc(-n2c(O)c(C=C3N=c4ccccc4=N3)sc2=S)c1 | 105% (inactive)
10 | CCc1ccc(C2=C/C(=C/c3ccc(Cl)cc3)C(=O)N2CCc2ccc(S(N)(=O)=O)cc2)cc1 | 13.5% (inactive)
11 | Brc1ccc(Nc2nc3ccccc3nc2Nc2ccc(Br)cc2)cc1 | -48.6% (active)
12 | Cc1cn2c(/C=C3/C(=O)Nc4c3ccc3ccccc43)c(C(F)(F)F)nc2s1 | 7.93% (active)
13 | c1ccc(-c2oc3ccccc3c2-c2ccccc2)cc1 | 97.9% (inactive)
14 | Oc1ccc(N=Nc2ccc(Br)cc2)c(O)c1 | 15.4% (inactive)
15 | O=C(N/N=C/c1ccc[nH]1)c1[nH]c2ccc(Br)cc2c1-c1ccccc1 | -0.633% (active)
16 | N/C(=N\C(N)=N\c1nc2ccccc2s1)c1ccnc(Br)c1 | 96.6% (inactive)
17 | C=C[C@]1(C)C=C2CC[C@@H]3C(C)(C)C(=O)CC[C@@]3(C)[C@@H]2CC1 | 110% (inactive)
18 | COc1ccc(C(=O)c2cc(OC)c(OC)c(OC)c2)cc1OC(=O)C(Cl)(Cl)Cl | 35.8% (inactive)
19 | COc1cc2nc(-c3ccc(C(F)(F)F)cc3)cc(OCCCN3CCC(O)CC3)c2cc1OC | 44% (inactive)
20 | c1csc([C@@H]2C[C@@H]3Cc4ccc5ccccc5c4N2O3)c1 | 99.2% (inactive)
21 | COCc1nc2ccccc2[nH]1 | 102% (inactive)
22 | CC[C@@H](C(=O)[C@@H](C)[C@@H](O)[C@H](C)[C@@H]1O[C@@H]([C@@H](CC)C(=O)O)CC[C@@H]1C)C1O[C@]2(C=CC(=O)[C@]3(CC[C@@](C)([C@H]4CC[C@](O)(CC)[C@H](C)O4)O3)O2)[C@H](C)C[C@@H]1C (some centres undefined) | 18.9% (inactive)
23 | CCN1CCN(c2cc(C)c3cc(NC(=O)c4ccc(OC)c(OC)c4)ccc3n2)CC1 | 1.89% (active)
24 | COc1ccc(Cn2cc3c(c2-c2cc(OC)c(OC)c(OC)c2)CCc2cnoc2-3)cc1[N+](=O)[O-] | -1.72% (active)
